# Experimental data as given in PubChem BioAssay AID1053180 (Broad Institute, 2014).
# Values joined by “and” are separate entries in the source; they are usually repeats but may differ in a detail not shown here. Equal entries are not always repeated. Hit rate of the full screen: of about 9,600 compounds, about 20 (0.2%) were called active. This is one part of a sample in which actives are shown more often than they occur.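 How the source made its calls: active means highest normalized replicate activity of 15 or more, or at least half the replicates reach 15 or more; inactive means neither condition met.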 Some structures have more than one record in an assay (separate samples or runs), and their calls can disagree.
# Assay: activators of Pax4 gene expression, primary screen, RT-PCR, mouse alpha TC1 cells, single point (AID 1053180);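 further: Pax4 Ct normalized to GAPDH with activation seen as lower delta delta Ct; plate controls were plate neutral control wells for no effect and Pax4 plasmid positive control for full effect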
# Conditions: Pax4 mRNA qPCR, 6 days, at 10 µM, stronger effect = higher value, 100% = Pax4 plasmid added at qPCR
row,SMILES,activation
1,C[C@@H]1CCCCO[C@@H](CN(C)CC2CCCCC2)[C@H](C)CN([C@H](C)CO)C(=O)c2cc(NS(C)(=O)=O)ccc2O1,-0.001% (inactive)
2,CN(C)C(=O)c1cccc(-c2ccc([C@@H]3[C@@H](CO)N4CCCCN(CC5CCOCC5)C[C@@H]34)cc2)c1,0.001% (inactive)
3,CN(C)C(=O)c1ccc(-c2ccc(C3[C@@H]4CN(Cc5ccccc5Cl)C[C@H]3N4)cc2)cc1 (stereo partly drawn),0.0085% (inactive)
4,O=C(CN1CCOCC1)N1CC[C@@H]2[C@@H](CO)Nc3ccc(-c4ccccc4F)cc3[C@@H]21,0.001% (inactive)
5,CCC(=O)N1CC2(C1)CN(C(=O)c1cnccn1)[C@@H](CO)c1c2c2ccc(OC)cc2n1C,0.0005% (inactive)
6,O=C(CN1CCOCC1)N[C@@H]1CC[C@@H](CCn2cc(C3CC3)nn2)O[C@@H]1CO,0.0035% (inactive)
7,O=C(C[C@@H]1C[C@@H]2c3cc(NS(=O)(=O)c4ccc(F)cc4)ccc3O[C@@H]2[C@@H](CO)O1)N1CCc2ccccc2C1,0.011% (inactive)
8,COc1ccc2c3c(n(C)c2c1)[C@H](CO)N(C)CC31CN(S(=O)(=O)c2cccs2)C1,0.001% (inactive)
9,C[C@H](CO)N1C[C@H](C)[C@@H](CN(C)Cc2ccccc2)Oc2c(NC(=O)Cc3cn(C)c4ccccc34)cccc2C1=O,13.8% (active)
10,CO[C@H]1CN(C)C(=O)c2cc(NC(=O)Nc3cccc(Cl)c3)ccc2OC[C@H](C)N(C(=O)Nc2c(C)noc2C)C[C@@H]1C,0.004% (inactive)
11,C(=C\c1ccc(C2[C@@H]3CN(Cc4ccc5c(c4)OCO5)C[C@H]2N3)cc1)/c1ccccc1 (stereo partly drawn),10.3% (active) and 0.0555% (inactive)
12,O=C(C[C@@H]1C[C@H]2c3cc(NC(=O)NC4CCCC4)ccc3O[C@H]2[C@H](CO)O1)NCc1ccccc1F,0.02% (inactive)
13,CO[C@H]1CN(C)C(=O)c2cc(NC(=O)C3CCCCC3)ccc2OC[C@@H](C)N(C(=O)c2ccccc2)C[C@@H]1C,-0.0005% (inactive)
14,N#Cc1cccc(-c2ccc(C3[C@@H]4CN(Cc5ccccc5)C[C@H]3N4)cc2)c1 (stereo partly drawn),2.74% (inactive) and 0.113% (inactive)
15,CCCNC(=O)[C@H]1[C@H](CO)[C@H]2Cn3c(ccc(/C=C/c4ccccc4)c3=O)[C@H]2N1CC1CC1,0% (inactive)
16,CN1c2ccc(-c3ccc(C#N)cc3)cc2[C@H]2[C@H](CCN2S(=O)(=O)c2ccc(F)cc2)[C@@H]1CO,0.036% (inactive)
17,CO[C@H]1CC[C@H]2CCOc3c(C#N)cccc3C(=O)N(C)C[C@H](OC)[C@H](C)C(=O)N(C)C[C@@H]1O2,-0.0005% (inactive)
18,COc1ccc2c3c([nH]c2c1)[C@H](CO)N(Cc1ccccc1F)CC31CN(CC2CC2)C1,0.011% (inactive)
19,COc1ccc2c3c([nH]c2c1)[C@H](CO)N(S(=O)(=O)c1cn(C)cn1)CC31CCN(CC2CCCCC2)CC1,0.0045% (inactive)
20,C/C=C/c1ccc([C@H]2[C@@H](CO)N3C(=O)CN(Cc4ccc(F)cc4)C[C@@H]23)cc1,86.9% (active)
21,COCC(=O)N1CCC2(CC1)CN(Cc1ccccc1Cl)[C@H](CO)c1[nH]c3cc(OC)ccc3c12,0.0015% (inactive)
22,COc1cc(CN2C[C@@H]3N[C@H](C2)C3c2ccc(-c3ccc(C#N)cc3)cc2)cc(OC)c1 (stereo partly drawn),3.96% (inactive) and 9.29% (active)
23,O=S(=O)(c1ccc(F)cc1)N1C[C@@H]2N[C@H](C1)C2c1ccc(/C=C/c2ccccc2)cc1 (stereo partly drawn),8.33% (active) and 0.035% (inactive)
24,C[C@@H]1CN([C@H](C)CO)C(=O)CCCn2nncc2CO[C@@H]1CN(C)Cc1ccccc1C(=O)O,-0.0005% (inactive)
25,COc1ccc(CN(C)C[C@@H]2Oc3ccc(NC(=O)Nc4ccc5c(c4)OCO5)cc3CC(=O)N([C@@H](C)CO)C[C@@H]2C)cc1,0.002% (inactive)

row,SMILES,activation
1,C/C=C/c1ccc([C@@H]2[C@H](CO)N3CCCCN(S(=O)(=O)c4ccc(OC)cc4)C[C@@H]23)cc1,0.0005% (inactive)
2,C/C=C/c1ccc(C2[C@H]3CNC[C@@H]2N3C(=O)Nc2ccc(C(F)(F)F)cc2)cc1 (stereo partly drawn),0.016% (inactive) and 0.0105% (inactive)
3,Cn1cnc(S(=O)(=O)N[C@H]2CC[C@H](CC(=O)NCC3CCCCC3)O[C@@H]2CO)c1,-0.0005% (inactive)
4,CNC[C@H]1OCc2cn(nn2)CCCC(=O)N([C@@H](C)CO)C[C@H]1C,0.005% (inactive)
5,CC(C)NC(=O)Nc1ccc2c(c1)C(=O)N([C@H](C)CO)C[C@H](C)[C@@H](CN(C)C(=O)C1CCCCC1)OCCCC[C@H](C)O2,-0.0015% (inactive)
6,CCN1CC(=O)N2[C@@H](CO)[C@H](c3ccc(Br)cc3)[C@@H]2C1,0% (inactive)
7,C[C@@H]1CN([C@H](C)CO)C(=O)Cc2cc(NS(=O)(=O)c3ccc(Cl)cc3)ccc2O[C@@H]1CN(C)C(=O)Nc1ccc(C(F)(F)F)cc1,0.005% (inactive)
8,C[C@@H]1CN([C@H](C)CO)C(=O)Cc2cc(NC(=O)C3CCCCC3)ccc2O[C@H]1CN(C)Cc1ccc(Cl)c(Cl)c1,0.389% (inactive)
9,Cc1ccc(S(=O)(=O)N(C)C[C@@H]2OCCCC[C@@H](C)Oc3ccc(NC(=O)c4ccncc4)cc3C(=O)N([C@@H](C)CO)C[C@H]2C)cc1,0% (inactive)
10,c1cc(-c2ccc(C3[C@@H]4CN(Cc5nccs5)C[C@H]3N4)cc2)ccn1 (stereo partly drawn),0.0255% (inactive)
11,C/C=C/c1ccc([C@@H]2[C@H](CO)N(C(C)=O)[C@H]2CNC(=O)c2ccccc2)cc1,0.0015% (inactive)
12,CO[C@H]1CN(C)C(=O)c2cc(NC(=O)CC(F)(F)F)ccc2OC[C@@H](C)N(CC2CC2)C[C@@H]1C,-0.0005% (inactive)
13,COc1ccc2c3c(n(C)c2c1)[C@@H](CO)N(C)CC31CCN(C(=O)c2ccc3c(c2)OCO3)CC1,0.0125% (inactive)
14,Cc1nn(C)cc1NC(=O)C[C@@H]1CC[C@@H]2[C@H](COc3ccc(NC(=O)c4cccc(F)c4)cc3C(=O)N2C)O1,0.0015% (inactive)
15,O=C(C[C@@H]1CC[C@@H]2[C@H](COC[C@@H](O)CN2Cc2cc(F)ccc2F)O1)NCc1ccc(Oc2ccccc2)cc1,0.098% (inactive)
16,Cc1cccc(-c2ccc(C3[C@@H]4CN(C(=O)Nc5ccc(F)cc5)C[C@H]3N4)cc2)c1 (stereo partly drawn),0.272% (inactive)
17,C[C@@H]1CN([C@@H](C)CO)C(=O)CCCn2nncc2CO[C@H]1CN(C)C(=O)c1cc(-c2ccccc2)on1,0.0055% (inactive)
18,O=C(C[C@H]1CC[C@H]2[C@@H](COC[C@@H](O)CN2S(=O)(=O)c2ccc(F)cc2)O1)NCCN1CCCCC1,0.003% (inactive)
19,O=C(C[C@@H]1CC[C@H](NC(=O)c2ccc3c(c2)OCO3)[C@@H](CO)O1)NCc1ccc(Oc2ccccc2)cc1,0.006% (inactive)
20,COCCN(C[C@H]1N[C@H](CO)[C@@H]1c1ccccc1)C(=O)NC1CCCC1,0.002% (inactive)
21,COc1cccc(C#Cc2ccc([C@H]3[C@H](CO)N4C(=O)CN(C(=O)Cc5cccnc5)C[C@@H]34)cc2)c1,0% (inactive)
22,CO[C@@H]1CN(C)C(=O)c2ccc(NC(=O)Nc3cc(F)ccc3F)cc2OC[C@H](C)N(C(=O)c2ccccn2)C[C@@H]1C,0.0015% (inactive)
23,O=C(C[C@H]1CC[C@@H]2[C@H](COC[C@@H](O)CN2S(=O)(=O)c2cccc(Cl)c2)O1)N1CCOCC1,0% (inactive)
24,O=C(NC1CCCC1)N[C@H]1C=C[C@H](CC(=O)N2CCOCC2)O[C@H]1CO,0.0045% (inactive)
25,COc1ccc2c3c(n(C)c2c1)[C@@H](CO)N(CC1CC1)CC31CN(C(=O)c2ccc3c(c2)OCO3)C1,8.42% (active)

row,SMILES,activation
1,COCC(=O)N1C[C@@H](C)[C@@H](OC)CN(C)C(=O)c2ccc(NC(=O)Nc3cccc(F)c3)cc2OC[C@H]1C,-0.0005% (inactive)
2,CO[C@H]1CC[C@@H]2CCOc3c(C#N)cccc3C(=O)N(C)C[C@@H](OC)[C@@H](C)C(=O)N(C)C[C@H]1O2,-0.0005% (inactive)
3,COc1ccc(C(=O)N2C[C@H]3[C@@H](c4ccccc42)[C@@H](CO)N3C(=O)Cc2ccccn2)cc1,0% (inactive)
4,C[C@H]1CNC(=O)[C@@H](Cc2ccc(C(F)(F)F)cc2)CCn2nncc2COC1,7.98% (active)
5,O=C(C[C@@H]1C[C@@H]2c3cc(NC(=O)c4ccc5c(c4)OCO5)ccc3O[C@@H]2[C@H](CO)O1)NCCN1CCCCC1,-0.001% (inactive)
6,CN1C(=O)c2cc(NC(=O)C3CCOCC3)ccc2OC[C@@H]2O[C@H](CC(=O)NCCc3ccncc3)CC[C@H]21,0.0015% (inactive)
7,O=C(c1ccc2c(c1)OCO2)N1C[C@@H]2N[C@H](C1)C2c1ccc(/C=C/c2ccccc2)cc1 (stereo partly drawn),0.452% (inactive) and 0.1% (inactive)
8,CO[C@H](CN(C)Cc1cc(F)ccc1F)[C@@H](C)CN(C(=O)Nc1ccc(C(F)(F)F)cc1)[C@H](C)CO,0.0245% (inactive)
9,Fc1cccc(CN2C[C@@H]3N[C@H](C2)C3c2ccc(/C=C/c3ccccc3)cc2)c1 (stereo partly drawn),3.54% (inactive) and 8.86% (active)
10,C[C@H]1CN([C@@H](C)CO)C(=O)Cc2cc(NS(=O)(=O)c3ccc(Cl)cc3)ccc2O[C@H]1CN(C)C(=O)Nc1ccc(C(F)(F)F)cc1,-0.003% (inactive)
11,C/C=C/c1ccc([C@H]2[C@@H](CO)N3C(=O)CN(Cc4ccc(F)cc4)C[C@H]23)cc1,0% (inactive)
12,CN(C)C(=O)c1cccc(-c2ccc(C3[C@@H]4CN(Cc5cocn5)C[C@H]3N4)cc2)c1 (stereo partly drawn),0.001% (inactive)
13,C[C@H](NC(=O)C[C@H]1C=C[C@@H](NC(=O)c2cccnc2)[C@H](CO)O1)c1ccccc1,0.0005% (inactive)
14,C[C@H]1CN([C@@H](C)CO)C(=O)c2ccccc2-c2ccccc2CO[C@H]1CN(C)Cc1ccc2c(c1)OCCN2C,0.073% (inactive)
15,CN(C)c1ccc2c(c1)[C@@H]1C[C@@H](CC(=O)NC3CCCCC3)O[C@@H](CO)[C@@H]1O2,0.029% (inactive)
16,N#Cc1ccc(-c2ccc([C@@H]3[C@@H]4CN(Cc5cocn5)C[C@H]3N4)cc2)cc1,0.128% (inactive)
17,CN(C[C@@H]1[C@@H](c2ccccc2)[C@H](CO)N1CC1CC1)C(=O)c1ccc(F)cc1,-0.002% (inactive)
18,O=C(CC1CC1)N1CC[C@@H]2[C@H]1c1cc(-c3ccc(F)cc3)ccc1N[C@@H]2CO,0.0045% (inactive)
19,COc1cccc(-c2cccc(-c3nc(C(=O)O)cc4c3[C@@H](CCO)N(S(=O)C(C)(C)C)C4)c2)c1 (stereo partly drawn),0% (inactive)
20,COc1ccc(NC(=O)N[C@H]2CC[C@@H](CCNC(=O)CN3CCOCC3)O[C@H]2CO)cc1,0.002% (inactive)
21,N#C[C@@H]1[C@@H](c2ccccc2-c2ccccc2F)[C@@H](CO)N1C(=O)Cc1ccccc1,0.0105% (inactive)
22,COc1ccc(S(=O)(=O)N(C)C[C@@H]2Oc3c(NC(=O)c4nc5ccccc5s4)cccc3C(=O)N([C@@H](C)CO)C[C@@H]2C)cc1,-0.002% (inactive)
23,O=C(c1cccc(F)c1)N1CC(=O)N2[C@@H](CO)[C@H](c3ccc(C4=CCCCC4)cc3)[C@@H]2C1,0.025% (inactive)
